The list is not random: actives were taken first. Their share in the collection is about 19%.
HT1080 IDH1KD tx – kills HT-1080 cells with IDH1 knockdown; HT-1080 IDH1 knockdown viability, ATP luminescence, 48 h; Potency, µM (titrated, usually from 46.1 µM), without a hit: at the highest dose activity, negative = toxicity, hits mostly cytotoxic; actives 2% (n = 360,000); AID 686971;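 also: potency is read from the fitted curve at half-maximal effect; 0% = DMSO wells and -100% = cell-free medium wells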
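Assay cells: HT-1080 with IDH1 knockdown, 750 per well, RPMI/5% FBS. Exposure: 48 h at 37 °C following 2 h pre-incubation. Read: CellTiter-Glo luminescence; fitted concentration-response, curve class assigned.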
HT1080-NT tox – kills 2HG-producing HT-1080-NT fibrosarcoma cells; HT-1080-NT fibrosarcoma viability, CellTiter-Glo ATP luminescence, 48 h; Potency, µM (titrated, usually from 46.1 µM), for inactives: at the top dose activity, negative = less viability, usual class: cytotoxic; actives 1.6% (n = 360,000); AID 686970;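 also: NT is the 2HG producing partner of a matched IDH1 knockdown line; potency is read from the fitted curve at half-maximal effect; 0% = DMSO-treated cells and -100% = media-only wells without cells; nearly all actives have a fitted effect of over 55% in size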
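HT-1080-NT fibrosarcoma cells (2HG-overproducing), 750 cells/well in RPMI with 5% FBS, dosed after 2 h and incubated 48 h at 37C. CellTiter-Glo luminescence normalized to DMSO and no-cell wells; concentration-response curves fitted and classed.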
IL-1B inflam inh – blocks inflammasome-driven IL-1 beta release | THP-1 LPS/ATP IL-1B secretion, AlphaLISA, 16 h; active compounds read low | activity change, % at 57.5 µM | actives 4.7% (n = 360,000) | AID 743279; in the data active = activity change below about -50%; inconclusive = mostly about -30% to -49%
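THP-1 cells pretreated 1 hr with compounds (up to 57.5 uM final), then stimulated with LPS (250 ng/mL final) plus ATP (1.25 mM final); secreted IL-1B measured by AlphaLISA after 16 hr, decreased signal indicating inhibition.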
DT40 TDP1 CPT – growth inhibition of DT40 Tdp1-/-;hTDP1 cells with camptothecin (screen for TDP1 inhibitors); chicken DT40 Tdp1-/-;hTDP1 cells + 20 nM CPT, ATP luminescence, 48 h; Potency, µM (doses to about 46.2 µM), inactives show top-dose activity change, negative = growth inhibition, actives largely listed as inhibitors; actives 12% (n = 420,000); also: potency is read from the fitted curve at half-maximal effect; nearly all actives have a fitted effect of over 55% in size
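Chicken DT40 Tdp1-/- cells stably complemented with human TDP1 were seeded at 400 cells/well in medium containing 20 nM camptothecin, exposed to pin-transferred compounds, and grown at 37 °C for at least 48 hr. Viability was read as ATP luminescence.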
TDP1 cell noCPT – qHTS for Inhibitors of human tyrosyl-DNA phosphodiesterase 1 (TDP1): qHTS in cells in absence of CPT; DT40 Tdp1-/- hTDP1 cells, no CPT, ATP luminescence, 48 h; actives 15% (n = 420,000); Potency, µM (titrated, usually from 46.2 µM), inactives show top-dose activity change, negative = growth inhibition, usual class: inhibitors; also: potency is read from the fitted curve at half-maximal effect; nearly all actives have a fitted effect of over 55% in size
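Compound effects on proliferation are scored in DT40 Tdp1-/-;hTDP1 cells in the absence of CPT. ATP levels (CellTiter-Glo luminescence) are recorded after a ≥48 hr, 37 °C incubation.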
Numbers without * were called inactive; u = inconclusive; x = no result shown; [ ] = dose if it differs, or a comment. Unless noted, calls follow the shape of the dose curve; as a rule, active = well fitted curve in the direction sought with a large enough effect; inconclusive = small, poorly fitted or top-dose-only effect, or another doubt; inactive = no such curve, though single readings can be large; an effect the other way counts as inactive or inconclusive. Unless noted, % is scaled to controls: 0 for no effect and ±100 for the full control effect.

SMILES | HT1080 IDH1KD tx | HT1080-NT tox | IL-1B inflam inh | DT40 TDP1 CPT | TDP1 cell noCPT
O=C(NC1CSC/C1=N\O)c1ccccc1 (stereo not drawn) | 15% | 16% | -4 | -4% | 1%
O=C(CSCC(=O)NN=Cc1ccccc1)NN=Cc1ccccc1 | 2% | -3% | -1 | -12% | -27%
O=C(O)c1ccccc1C(=O)c1ccc(F)c(F)c1 | 1% | 6% | 0 | -4% | 3%
COc1cc(OC)cc(C(=O)NCC2CCCN(Cc3ccc(SC)cc3)C2)c1 (stereo not drawn) | -2% | -6% | u | u | 16µM*
COC(=O)c1cc(Nc2nc3ccccc3nc2NS(=O)(=O)c2ccc(C)cc2)ccc1Cl | x | x | x | 18µM* | 6.5µM*
CCCCC1(CC)SCC(=O)NC1=O (stereo not drawn) | 8% | -3% | 3 | -18% | -16%
CCN(CC)S(=O)(=O)c1cc(NC(=O)CCn2[nH]c(=O)ccc2=O)ccc1C | 10% | 0% | 41 | -9% | 4%
CCCNc1nc(=S)n(-c2ccccc2)c(C)c1C(C)=O | 3% | 4% | 0 | -5% | -6%
COc1ccccc1NC(=O)c1cnc(Nc2ccccc2OC)c2ccccc12 | u | 3.7µM* | 33 | 1.6µM* | 1.2µM*
C=C[C@H](CC(C)C)N(Cc1ccccc1)S(=O)(=O)N(Cc1ccccc1)[C@@H](C=C)CC(C)C | 14% | 1% | 12 | 13µM* | 15µM*
Cc1ccc(NC(=O)Cn2c(=O)n(Cc3nc(C)no3)c(=O)c3cc4c(cc32)OCO4)c(Cl)c1 | x | x | x | 7% | -12%
CC(c1ccco1)N(C(=O)COc1ccc(Cl)cc1Cl)c1ccccn1 (stereo not drawn) | -2%[9.24 µM] | u | u | u | 21µM*
CCOc1ccc(-c2cc(N3C(=O)Nc4ccccc4N3O)n[nH]2)cc1 | 21µM* | 16µM* | 0 | 12% | -13%
O=C(N/N=C/c1cn(-c2ccccc2)nc1-c1cc2ccccc2o1)c1cccnc1 | 0% | 11% | -222* | 3.3µM* | 5.2µM*
Cc1ccc(C)c(OCCCNC2CCCC2)c1C | -4% | -29% | -8 | 23µM* | 9.2µM*
O=C(N/N=C/c1ccc2c(c1)OCO2)c1ccc2c(c1)OCCO2 | 23µM* | u | -8 | 16µM* | u
CC(C)(C)c1ccc(C2CC2C(=O)N/N=C\c2cc3ccccc3nc2Cl)cc1 (stereo not drawn) | 4% | 9% | 8 | u | 16µM*
COc1ccc2oc(=O)c(-c3csc(Nc4ccc(O)cc4)n3)cc2c1 | u | u | -91* | 3.3µM* | 5.8µM*
CCN1CCN(C(=O)c2ccc3c(c2)N(Cc2ccc(C)cc2)CCS3)CC1 | -1% | -15% | -15 | 21µM* | 23µM*
Cc1cc(C)nc(Nc2cccc(Cl)c2)n1 | 3% | 0% | -4 | -6% | -6%
Cc1cc(C)n2nc(CC#N)c(C#N)c2n1 | 28% | 15% | 16 | 14% | -13%
CC1(Oc2cccc(F)c2)CCN(Cc2ccc(-c3ccccc3)o2)C1 (stereo not drawn) | 3% | 2% | 0 | 23µM* | u
C[C@H](CO)N1C[C@H](C)[C@H](CN(C)Cc2cncnc2)Oc2cc(Br)ccc2S1(=O)=O | -3% | -6% | -12 | u | u
O=C(NC1CCCCC1)C(c1ccnc2ccccc12)n1c(=O)c(-c2cc3ccccc3[nH]2)nc2ccccc21 (stereo not drawn) | -25% | u | -12 | u | 15µM*
O=C(Nc1ccn(CCCNCCN2CCOCC2)c(=O)n1)OCc1ccccc1 | 0% | 1% | 6 | -103% | -93%
SMILES | HT1080 IDH1KD tx | HT1080-NT tox | IL-1B inflam inh | DT40 TDP1 CPT | TDP1 cell noCPT
Cc1ccc(-c2cn3nc(N4CCC(C(=O)Nc5ccccc5C)CC4)sc3n2)cc1 | x | x | x | -30% | u
CNc1nc(-c2ccccc2Cl)nc2ccccc12 | x | x | x | -17% | -23%
CCOc1ccccc1N(C(=O)c1ccco1)C(C(=O)NC1CCCC1)c1cccnc1 (stereo not drawn) | 3% | 12% | 10 | 0% | -2%
Cc1ccc(-c2cc(C(F)F)nc(NCC3CCCO3)n2)cc1 (stereo not drawn) | -26% | -14% | u | -27% | -12%
O=C(NCCN1CCC(n2c(=O)[nH]c3ccccc32)CC1)c1ccc(F)c(F)c1 | 1% | -22% | x | 0.33µM* | -35%
CC(=O)Oc1ccc(/C(C)=N/N2CCN(Cc3ccc(C)cc3)CC2)cc1 | 4% | -1% | 1 | -22% | -11%
COc1cc(O)c(C(CCN2CCCC2)c2ccc(N(C)C)cc2)c(OC)c1 (stereo not drawn) | -15% | 3% | -13 | 15µM* | 21µM*
CC(C)NC(=O)N(C)C[C@@H]1OCCCC[C@@H](C)Oc2ccc(NC(=O)Nc3ccc(F)cc3)cc2C(=O)N([C@H](C)CO)C[C@@H]1C | -4% | -5% | -9 | -17% | -2%
CC(C)c1ccc(NC(=O)C(Cc2ccccc2)n2cccc2)cc1 (stereo not drawn) | x | x | x | 21µM* | 16µM*
O=S(=O)(c1ccccc1)c1nc(-c2ccccc2Cl)oc1NCCCN1CCOCC1 | -33% | -16% | -67* | u | 23µM*
CC(c1ccncn1)N(C)Cc1nc(-c2ccc(C(F)(F)F)cc2)no1 (stereo not drawn) | 7% | 1% | 0 | 18µM* | u
Nc1nc(Cl)nc2c1ncn2C1CC(O)C(CO)O1 (stereo not drawn) | u | u | 50 | 0.18µM* | u
O=C(NCc1ccccc1)c1nc(-c2c(F)cccc2F)oc1-c1ccccc1 | -15% | -17% | 5 | u | 18µM*
C=CCNC(=O)c1cnn2c1NC(=C)C=C2C | x | x | x | 10% | 1%
CCC(C)(C)C1CCC2(CC1)NC(=O)N(CC(=O)Nc1nc(-c3ccc(C)cc3)cs1)C2=O (stereo not drawn) | 4% | 0% | 16 | u | 7.3µM*
Cc1nc2c(-c3ccccc3)c(C)[nH]n2c(=O)c1Cc1ccc(C(C)C)cc1 | x | x | x | 2.6µM* | 2.3µM*
COC(=O)c1c(NC(=O)CN2C(=O)NC3(CCC(C(C)(C)C)CC3)C2=O)sc2c1CCCCC2 (stereo not drawn) | 7% | 4% | 17 | -29% | u
CC1=C(/C=C/C(C)=C/C=C/C(C)=C\CO)C(C)(C)CCC1 | x | x | x | 18µM* | u
CCn1cnc2sc(C(=O)N(Cc3ccc(N(C)C)cc3)Cc3ccco3)c(C)c2c1=O | -6% | -6% | -76* | u | u
Cc1ccc(Cc2c(C(C)(C)C)nc3cc(C)c(Br)c(C)n23)cc1 | -6% | -2% | 77 | u | u
